This is an account of results in PubChem BioAssay (EPA / NIEHS).

Several values for one entry are separate records, joined by “and”; a condition that tells them apart may be missing. Equal values may be shown once. The source holds several records for some structures; these can differ, active in one and inactive in another. Activity calls are given as the source filed them. How the source made its calls: active means hit-call score of the fitted dose curve at least 0.9, where 1 is the maximum; inactive means score below 0.9.

Read-out in this assay: Intercellular Adhesion Molecule 1 (ICAM1), ICAM1 (gene 3383)
Description: BSK_BF4T_ICAM1: BioMAP Diversity Plus: BF4T Assay for Intercellular Adhesion Molecule 1 (ICAM1) Biomarker Activity (AID 2284260). The note with it: primary human bronchial epithelial cells with fibroblasts. The procedure:
BSK_BF4T is a cell-based, multiplexed-readout assay that uses bronchial epithelial cells and dermal fibroblasts, a human vascular primary cell, with measurements taken at 24 hours after chemical dosing in a microplate: 96-well plate.BSK_BF4T_ICAM1 is an assay component measured in the BSK_BF4T assay. It measures ICAM-1 antibody related to regulation of gene expression using ELISA technology.Data from the assay component BSK_BF4T_ICAM1 was analyzed at the endpoint, BSK_BF4T_ICAM1, in the positive analysis fitting direction relative to DMSO as the negative control and baseline of activity. Using a type of binding reporter, gain or loss-of-signal activity can be used to understand protein changes. To generalize the intended target to other relatable targets, this assay endpoint is annotated to the 'cell adhesion molecules' intended target family, where the subfamily is 'Immunoglobulin CAM'.
The levels of cell surface (or secreted, indicated by the prefix "s") biomarker endpoints were measured by ELISA. Overt cytotoxicity to cells in confluent adherent cultures (all systems other than the BT system) was assessed by measuring total protein levels using sulforhodamine B (SRB) staining in parallel cultures at the time of biomarker measurements, indicated as SRB endpoints. For proliferation assays for adherent cell types, individual cell types are cultured at sub-confluence and relative cell numbers quantified by SRB staining at time points optimized for each system (48 h: 3C and CASM3C systems; 72 h: BT and HDF3CGF systems; 96 h: SAg system). SRB was performed by staining cells with 0.1% SRB after fixation with 10% TCA and reading wells at 560 nm.Viability and proliferation of PBMC (T cells) was quantified by Alamar Blue reduction for the SAg and BT systems. For PBMC viability (referred to as PBMC Cytotoxicity within the assay endpoint names), cells were plated (75,000/well in a 96-well plate) and then chemical samples added for 1 h before addition of activators, SEB and TSST-1 (20 ng/mL final concentration each). Cells were incubated for 90 h. Then, Alamar Blue (20 uL/well) (Invitrogen, Cat DAL1100) was added for 6 h, and the plates were read with a fluorescence microplate reader at 546/580 nm (excitation/emission). For PBMC proliferation, cells were plated and activated as above but incubated for only 16 h prior to addition of Alamar Blue. Plates were read after 6 h.
Consider `CC(O)C(F)(F)C(F)(F)F` (stereo not given), for which the result was inactive. For `O=C(O)C(F)(OC(F)(F)C(F)(F)C(F)(F)F)C(F)(F)F` (stereo not given), the outcome was inactive. As for `OCC(F)(F)OC(F)(F)C(F)(F)OC(F)(F)C(F)(F)OC(F)(F)CO`, the result was inactive and the AC50 (in general, the concentration at which the activity in the assay is half-maximal) is 26.9 µM (active).

Turning to `O=S(=O)(F)C(F)(F)C(F)(F)C(F)(F)C(F)(F)C(F)(F)C(F)(F)C(F)(F)C(F)(F)F`, the outcome was inactive.

For the compound `O=C(O)C(F)(F)OC(F)(F)C(F)(F)OC(F)(F)F`, the outcome was inactive.

As to `OCC(F)(F)OC(F)(F)C(F)(F)OC(F)(F)C(F)(F)OC(F)(F)F`, the result was inactive. For `NC(=O)C(F)(F)C(F)(F)F`, the outcome was inactive. As for `O=C(O)C(F)(F)OC(F)(F)C(F)(F)OC(F)(F)C(=O)O`, the outcome was inactive. Regarding `O=C(O)C(F)(F)C(F)(F)C(=O)O`, the result was inactive.

In the case of `FC(F)(F)C(F)(C(F)(F)F)C(F)(F)C(F)(F)CC1CO1` (stereo not given), the outcome was inactive. `OCC(F)(F)OC(F)(F)C(F)(F)OC(F)(F)CO`: the outcome was inactive.

For `C=CC(=O)OCC(F)(F)C(F)F`, the AC50 was 13.9 µM (active) and 22.8 µM (active). Consider `O=C(O)C=CC(F)(C(F)(F)F)C(F)(F)F`, for which the result was inactive. Regarding `COC(=O)C(F)(F)C(F)(F)OC(F)(C(F)(F)F)C(F)(F)OC(F)=C(F)F` (stereo not given), the outcome was inactive.
